Drawing on PubChem BioAssay AID1159506 (National Center for Advancing Translational Sciences (NCATS), 2015), this text covers seed-corrected z-score for 132 sequences.

In all, about 59,000 sequences were measured (the read-out: median about -0.00055, lowest 2% from about -2 on). The full list was thinned out, with the lowest values kept by preference.

The nature of this test: Identification of proteins required for the processing of the EWS-FLI1 nascent transcript.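 Further: robust z of luciferase light less the median z of siRNAs with the same seed.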 Particulars: TC32 Ewing sarcoma NR0B1-luc vs CMV-luc (EWS-FLI1 target promoter against control promoter), 48 h; screened at 20 nM (by protocol). Summed up: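 Parallel TC32-NR0B1-luc and TC32-CMV-luc reverse transfections with 20 nM siRNA in RPMI-1640/10% FBS, luciferase measured 48 h later. Seed-adjusted z-scores from normalized, z-score-MAD transformed data; AllStars negative and siGL4 controls on each plate.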
In turn, UUCUUCAUCAGAUGGUUCC against SF3B2 yielded a seed-corrected z-score of -3.21.
On to UAUUGAUGCUGCAUGACCC against ITGAM, for which the seed-corrected z-score is 0.677.
The value for UUCUGGAUAACAAAGUCAC against PCDH1 was 0.112; that for UUCUGAAUCAAAGUUGUUC against CBLN1 was 0.758; that for UAGUGGAUGUCAAACGAGG against CTSD was 0.501.
AGUCAUUUAAACUUGAUCC against TMSB4X gave a seed-corrected z-score of 0.898.
Take UUGUUCUAAAGUAUCCUCC against NDC80: the seed-corrected z-score is -2.14.
As to UCUAGUAACUCCAUAAGUU against NAA20, the seed-corrected z-score amounted to 0.8.
As for UAUGUAGUUAAGACCAUUC against IRS1, the figure is 0.431.
Sequence UCAAUGCCUCUGAUUGUUG against SPATA31D5P registered a seed-corrected z-score of -1.51.
AAGCCUAUGAUGAUCACUG against C3orf52 showed a seed-corrected z-score of -0.911.
Take UAGACUAACAUUGACUUAG against LOC150519: the seed-corrected z-score is 0.00864.
As for UAAUGCUUGAGGCACUUGG against CALHM2, the figure is 0.134; as for UCAGUAGCAACUGCCCUUU against MGAT4EP, -2.02; as for UUAACUUGUUGUAUUGCUG against CCDC109B, 1.36.
The sequence UGUGUUUAACCAGAGAUCC against RXRG came in with a seed-corrected z-score of 0.625.
The value for AAGGGCAAAGGAGUGAGGC against LOC100289495 was -0.199; that for UAAGGCUCCAGCAUAACAG against MIR924HG was 0.428.
AAAGACACCGUAGCUGAGG against MFNG came in with a seed-corrected z-score of -0.181.
The value for UUGUUAUGAAUGUACAUCG against TMEM181 was -5.
Take UACAGGGCAAUGAACAGGG against FGR: the seed-corrected z-score amounted to 0.274.
The value for UGUCCAGAUAAGGAGACGC against PINLYP was -1.21; that for AAGCUGAUAAUAGGCUUUC against DNAJA3 was -0.565.
The sequence UUCUUUAUAGGCAUAGGCU against RPH3A came in with a seed-corrected z-score of -2.08.
Turning to UAAGAUAUGAACUCUGACG against ZNF234, the seed-corrected z-score was determined as 0.548.
As to UAAGCUAUUUCCUCGGCUC against MTCH2, the seed-corrected z-score stood at 0.402.
As for UGUCUUCGCACUCUUAUCC against IFRD1, the figure is -2.25; as for UUUAUCCCGAAGGAGGUUC against CAB39L, -2.55.
As for UGCAUGAAUAGAGUCGGCG against RAB22A, the figure is -0.347.
With GAGCCGAACACCACUAUGG against SYNGR1, the seed-corrected z-score was found to be -0.617.
The value for UGAGGGUUUAGCAUCAAGC against PCGF1 was -1.47; that for AUCGUGCAAGGUGUUCUCC against BFSP2 was 0.341; that for UUGGAAACUACAGAUGAGA against WDR82 was -2.39.
The sequence UCUGGUGUACAAGUAGUCC against FICD yielded a seed-corrected z-score of 0.433.
In turn, UCUGUUUUCAGGUGCAUCC against AHRR returned a seed-corrected z-score of -0.835.
As for UCGUGCUACACCAUGAGUC against CTTNBP2, the figure is 0.0923; as for UGAUCUCCAAUCACAUGCC against ARFGEF2, -0.117.
For the sequence AAAGCGUAGAAAAUAUCCC against DNAH5, the seed-corrected z-score was found to be -0.0906.
As for UUAUGAACCCUGGAGCUCC against ADRB3, the figure is 0.000803; as for UUGGUGAAUAAAUAUCAUC against ZBTB25, 0.411; as for UGGUCUUCACAUUAGAUGC against NUTM1, -2.03.
Sequence UUCCUAAUACCACAAUUGC against NKIRAS1 displayed a seed-corrected z-score of -0.00171.
The value for UACGUGUUGAUUUGUCAGC against ANKZF1 was 0.382; that for UCUGUUACUUCUGGUUUGC against BAAT was -0.229; that for AGAUCUAUUACUUCCAGGG against LRRC34 was -3.45.
Turning to UUCUUAGCCGCGAUGGUCU against DES, the seed-corrected z-score came to 0.351.
The sequence AACCGAAGGAGAUUCCUGG against C8orf49 registered a seed-corrected z-score of 0.161.
As to AAAACGAUCAAAAUCUGUC against RPL14P1, the seed-corrected z-score is -3.16.
AAUUCACAUGUUGUAAUCC against STRADBP1 displayed a seed-corrected z-score of -0.053.
As for UUUCCUAUUCACAAGAGCG against FHIT, the figure is 1.2; as for AAUCGCAUUGUUCAUGUCC against OR6K3, -1.67; as for UCCUUGCAAAUCUCCGACC against LTBP3, -1.01.
The sequence AAACCGAUAAGAACUGAGA against TMEM41A yielded a seed-corrected z-score of 0.54.
Sequence AAACCUAUUAACUUCAAGC against CHKA showed a seed-corrected z-score of -0.134.
As for AAAGUUGAGGGUAGCACUC against AP5B1, the figure is 0.334; as for AUGGGUCUCAUGCUCCUCU against TMEM74B, -2.13.
As for UUAAUGAAUCUACAGUCCG against OTOR, the figure is 0.51; as for AGUAUAUCACACUUGAUCC against COL4A4, -0.00727; as for UAAAUUUGCAUGAAGGUGU against TMEM179, 0.108.
Consider UCUAGGAGCAGCGCAACUG against ANKRD29, for which the seed-corrected z-score is -0.882.
In the case of AAGGUAAACGAUUAAAUUG against LAMTOR3, the seed-corrected z-score worked out at 0.248.
In turn, UACAGUAGCACUGCCCUGU against LAMA5 returned a seed-corrected z-score of -2.69.
ACAUUGGUACCUGUCAUCC against GLYCTK: the seed-corrected z-score worked out at 0.203.
Sequence AAAAUAUAGAUAUCUAUGC against GADD45B showed a seed-corrected z-score of 1.35.
In the case of AGCAGCAUCAUUCUCAUGU against LOXL4, the seed-corrected z-score was 0.376.
As for UCAGUUUCCUCGCCGACUC against SH3BP5L, the figure is -2.66; as for UACUGAGGACCUUUCGUUC against SPATA21, -0.926.
With UGCUUAACCACAGAAGCUG against ADSL, the seed-corrected z-score was -0.731.
UACAGUACAAGUAUGAGCU against CYB561D2 came in with a seed-corrected z-score of -1.33.
UCUCCUUUUAGCAUGAUCC against SNRPE had a seed-corrected z-score of -2.15.
Regarding UUGAGUCCAAUGUCCACUC against TBC1D9B, the seed-corrected z-score was -0.454.
Turning to UCCACGUCAAAUUUAUCCC against SPAG1, the seed-corrected z-score is 0.232.
On to AAUUGUCCAACAUCAACGA against METTL2A, for which the seed-corrected z-score is -1.52.
The value for AUUCGAAUUAGGUAUUGGG against MAK16 was 0.538.
As for UGCUUCAACAAAUCGGGCC against C7orf57, the figure is -2.05; as for UGAUUGCAGAUGAUGAUCC against VHLL, -0.39.
As for UUAGUUCCCAAGUACUAUC against CHD9, the figure is 0.856; as for UGGAUAGCGGUCCUCAUCC against IL17C, 1.
Consider UUGGGUGUCAGCAGUACUG against PRRC2A, for which the seed-corrected z-score was -2.05.
The value for UGUAUUACAAUAUUCCUUC against LACE1 was -0.00635; that for UGAUGAGCGACUCUCCUGG against C9orf142 was -0.422.
Sequence UGUCCAUGAAAUUUCUCUG against ARL2BP registered a seed-corrected z-score of 1.12.
UCUCAGGACUUAUAGCUGG against CEACAM3: the seed-corrected z-score is 0.106.
As for UCAGGUACUCUAACACCGC against HIST1H2AC, the figure is -0.00982; as for UCCAGGUUUAUAUAGGUUG against MT1X, -7.89; as for UUCUAUGCAAUCCAAAACC against DGKB, 0.554.
On to UAUCUAAAGAGACCCUGUC against YPEL1, for which the seed-corrected z-score came out at 1.06.
Turning to UCAGCAACAACGGAUAUCG against PLEKHG7, the seed-corrected z-score amounted to -0.178.
AAUGGUUUCACCGGCAGCG against IFRD2: the seed-corrected z-score was -2.09.
UAUCUUUAAAGUGUAUCUA against FAM230B registered a seed-corrected z-score of 0.596.
As to AAACGGAGUCGUAGGAUCC against BMP15, the seed-corrected z-score is -0.603.
UUAAUUCCCGUGCCCUUGG against PON2 had a seed-corrected z-score of -3.2.
On to AAGGAAAUUAGGAUAAUAG against FAM217B, for which the seed-corrected z-score is 0.732.
The value for AAACUUAGUAGAGUUGUCC against LOC342541 was 0.528; that for UAUUAGGAGAUAUGAAGUG against PSMB7 was 0.622.
UCAUGUUCAACCCAAACUC against ANKMY1 gave a seed-corrected z-score of -4.15.
The sequence UGAGGCUCCAGUUUCAGGC against SLC3A2 returned a seed-corrected z-score of 1.53.
The sequence UAAAUGACAUGCAGGAUUG against C17orf102 had a seed-corrected z-score of -0.0252.
With UAAUGCGAUACAACUCGAC against COX4I1, the seed-corrected z-score is 1.65.
AACUUUACCAGUCACACUC against SMNDC1 registered a seed-corrected z-score of -2.31.
The sequence UUGUCUCUCACUCAGAUUG against HOXB9 gave a seed-corrected z-score of 0.619.
Take UUCUUAACAUAGGGCAUGG against RRM2B: the seed-corrected z-score stood at -0.284.
Turning to AAUGCUCUCAGUUGAGAUG against C19orf44, the seed-corrected z-score came to -0.0313.
Take UACGCUCCAACCAUCAUAG against KIAA0368: the seed-corrected z-score was -0.0559.
In turn, UGACUGUUCACGGAAUUCU against TGM3 gave a seed-corrected z-score of -0.755.
As for UUCUUGAACUGUCUAAACC against CERKL, the seed-corrected z-score was found to be 0.919.
Consider AUCAGUACUAAAAUAUCGG against ATG2B, for which the seed-corrected z-score was 0.25.
For the sequence AGCUUUAUUCAGUCAGUGC against GPBAR1, the seed-corrected z-score was found to be -0.579.
The sequence UUGAGUGCAACUUCAAGUC against OPTN yielded a seed-corrected z-score of 2.17.
As for UCUUAUGUUGGUGUUGUUC against SMOC1, the figure is 0.0653; as for UUGUAUACAAGUGUCCACC against KCTD6, -2.54; as for AAGGGAUAAGGGAUCAUCC against ST7, -0.0379.
ACAACUAUGAUUUUAAGGC against ACSL1 returned a seed-corrected z-score of 0.252.
The value for UUCAGGACAAUCUUGUUCC against UBL5 was -0.0381; that for UGAACAUAAAUUCCAGCUC against CLEC2L was 0.442.
UUUUUCUCGAUCUGCUUCC against CCDC64: the seed-corrected z-score was -2.13.
UUCGCUGUCACUGUGGUUG against FAM134C: the seed-corrected z-score was determined as -1.48.
UCGUGAUUACGUUAAGUGC against CCNH: the seed-corrected z-score was 0.304.
As for UUCUUGCCUAGACAGCACC against JAK1, the seed-corrected z-score was 0.139.
Turning to UUUGCUCUCAUUCUCCGCA against SF3B5, the seed-corrected z-score is -3.03.
Sequence UAGCAUGAAACUUUUGUUG against STK35 registered a seed-corrected z-score of 0.199.
Sequence UUCACCAUAAACACGAUCC against DPM1 displayed a seed-corrected z-score of 0.428.
AAUGUACUAUCUACUUGCC against ZNF507 had a seed-corrected z-score of -0.378.
With UUUCCGAAAAUUUAGUGGG against ATAD2, the seed-corrected z-score is 0.659.
The sequence UACAUAGCUGCAUAGACAC against PLPPR5 showed a seed-corrected z-score of -2.18.
As for UUCUUUACAACUAUCCGAG against FBXO5, the figure is 2.48; as for UUCGGUGUCAAUAACUGUG against BCAS3, -1.77.
On to AACUUGGUAGCGGCUUUGG against CDHR1, for which the seed-corrected z-score was -0.12.
In turn, UCCUCCCUAACAAAUAGGC against NUDT16 returned a seed-corrected z-score of -0.295.
As to UAGUGCUUAUCCUAGAAUC against KLK8, the seed-corrected z-score was 0.915.
Sequence UCCAUGACAAUGUCCACUC against VAT1 registered a seed-corrected z-score of -0.662.
ACUAGUACUGGGAAGGUCC against CDKN1C returned a seed-corrected z-score of -2.28.
